Compounds with a hit are over-represented: about 1.7% of the library has one in this group of screens.
CCHF vOTU inh-1 – CCHFV vOTU protease inhibition. Pep-AMC fluorescence. inhibition, % at 11.5 µM. actives 0.55% (n = 370,000). AID 651958; also: 0% = vehicle wells with enzyme and 100% = no enzyme wells
Mtb hypoxia inh – inhibitors of hypoxia-regulated fluorescent reporter in Mycobacterium tuberculosis; M. tuberculosis hypoxia-regulated fluorescent reporter, fluorescence; fluorescence inhibition, % (concentration not given with the values); actives 0.1% (n = 300,000); AID 1159583; in the data active = fluorescence inhibition mostly above about 23%, no sharp cut-off; inactive = mostly below about 17%
PfHsp40 yeast – restores yeast growth despite PfHsp40 toxicity | AID 504582 | growth rescue, % at 12.5 µM | actives 0.68% (n = 340,000) | S. cerevisiae expressing PfHsp40, growth rescue, ATP luminescence; in the data active = growth rescue above about 28%, passing the limit was not always enough;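 also: yeast W303a lacking pdr1 and pdr3 grown in galactose medium; growth measured after three days at 30 °C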
Sa RN4220 lethal – S. aureus RN4220 growth inhibition. OD600, 16 h. actives 0.33% (n = 330,000). inhibition, % (no concentration beside the values); in the data active = inhibition above about 85%;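 also: plate controls were untreated cells for no effect and reference antibiotic for full effect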
Sa ugtP lethal – growth inhibition of S. aureus ugtP deletion strain | S. aureus RN4220 ugtP deletion, OD600 growth, 16 h | growth inhibition, % (test concentration not listed) | actives 0.54% (n = 330,000) | AID 1259309; in the data active = growth inhibition above about 68%;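 also: plate controls were untreated wells for no effect and antibiotic for full effect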
BH1578 lux ind – induces V. cholerae light production without autoinducers; actives 0.16% (n = 350,000); AID 588436; activation, % at 18.7 µM; V. cholerae BH1578 lux reporter, luminescence, 6 h; in the data active = activation mostly above about 9.7%, no sharp cut-off
CCHF vOTU inh-2 – CCHFV vOTU protease inhibition, confirmation | shares compounds with CCHF vOTU inh-1 | Recombinant CCHFV vOTU, Pep-AMC fluorescence | inhibition, % at 11.5 µM | actives 17% (n = 1,900) | AID 686976
The depositor's hits bear a star; i = inactive; nt = no result given; ! = a repeat was not active. Rule as the data show it, unless noted: active = inhibition above about 30%; inactive = the rest.

SMILES | CCHF vOTU inh-1 | Mtb hypoxia inh | PfHsp40 yeast | Sa RN4220 lethal | Sa ugtP lethal | BH1578 lux ind | CCHF vOTU inh-2
Cc1ccc(-n2c(C)cc(/C=C3\NC(=O)NC3=O)c2C)c(C)c1 | 32.8* | -1.6 | 2.3 | 18.9 | -3.6 | i | -2.2
CCc1ccc(NC(=O)C(C)OC(=O)c2cc(=O)[nH]c3ccc(S(=O)(=O)Nc4ccc(F)cc4)cc23)cc1 (stereo not given) | -11.8 | 12.4 | -1.2 | 4.9 | 0.1 | -0.5 | nt
CCCn1c(SCC(=O)Nc2ccc(Cl)cn2)nnc1C1CC1 | 34.3* | 8.2 | -0.7 | 5.0 | 0.1 | -2.5 | 3.1
CCn1cc(C(=O)O)c(=O)c2cnc(N3CCN(C(=S)Nc4ccccc4)CC3)nc21 | -0.2 | -7.3 | 1.2 | 17.4 | 4.4 | -2.3 | nt
CC1(C)CC(=O)C(C=Nc2ccc(N)cc2)=C(O)C1 | 63.5* | 1.3 | 0.2 | -1.2 | -0.9 | 0.7 | -8.1
O=C(c1nc[nH]c1C(=O)N1CCc2ccccc2C1)N1CCc2ccccc2C1 | 43.3* | -3.4 | -0.7 | 1.9 | -1.4 | -2.2 | -3.2
O=C(/C=C/c1ccccc1)NCC(=O)NN=Cc1cccs1 | nt | 11.2 | nt | 3.3 | 3.0 | nt | nt
CC(NC(=O)c1[nH]cnc1C(=O)Nc1cccc(Cl)c1)c1ccccc1 (stereo not given) | nt | 10.9 | nt | -9.8 | -36.5 | nt | nt
Cc1cc(C(=O)c2ccccc2)c(NC(=O)CCl)s1 | 32.2* | -0.6 | 3.4 | 4.2 | 0.1 | -0.4 | -0.9
CCC(C)C(N)c1cn(C(CC(N)=O)C(=O)N2CCNCC2)nn1 (stereo not given) | nt | 14.8 | nt | 4.2 | -7.4 | nt | nt
Cc1cc(C)c(NC(=O)CNC(=O)COC(=O)C2CCN(c3ccc(C(F)(F)F)cn3)CC2)c(C)c1 | 33.9* | 5.1 | 0.5 | -8.0 | -8.5 | -0.6 | 1.6
CCOC(=O)CN1C(=O)NC(c2cccs2)C(C(C)=O)=C1C (stereo not given) | nt | 13.4 | nt | 6.6 | 6.6 | nt | nt
O=C(CNc1cccc2ccccc12)NN=C/C=C/c1ccco1 | nt | 8.5 | nt | 0.5 | -1.7 | nt | nt
Cc1ccc(S(=O)(=O)Nn2cnnc2)cc1 | 6.9 | -2.3 | 0.0 | 4.2 | 5.2 | i | nt
Cc1noc(NS(=O)(=O)c2ccc(NS(=O)(=O)c3ccc(Cl)cc3)cc2)c1C | 1.4 | 11.6 | -0.7 | -0.4 | 2.2 | 15.5 | nt
CCCCc1nnc(NC(=O)C2=COCCO2)s1 | 32.7* | -7.8 | 1.3 | -3.5 | -7.4 | i | -16.8
CC(C)=CCc1c(O)cc(O)c2c(=O)c(O[C@@H]3O[C@@H](C)[C@H](O)[C@@H](O)[C@H]3O)c(-c3ccc(O)cc3)oc12 | nt | nt | 4.2 | -0.3 | 6.8 | -0.5 | nt
COCCCn1c(N)c(C(=O)Nc2sc3c(c2C(=O)OC)CCCC3)c2nc3ccccc3nc21 | 34.8* | 0.1 | 0.5 | -7.7 | 8.1 | -14.6 | -22.7
OCC(CO)(CO)N=Cc1c(O)ccc2ccccc12 | 18.0 | 7.8 | 0.2 | 9.4 | 4.1 | -0.2 | nt
C[C@H](CO)N1C[C@H](C)[C@@H](CN(C)Cc2ccc(-c3ccccc3)cc2)Oc2ncc(C#C[C@@H](C)O)cc2C1=O | 32.8* | nt | nt | nt | nt | -0.3 | -24.7
COc1cc(CCNC2=CC(=O)c3ncccc3C2=O)ccc1O | 73.5* | nt | 0.0 | nt | nt | 5.6 | 78.0*
Cc1nnc(N/N=C\c2ccc(-c3ccccc3[N+](=O)[O-])o2)n1N | 101.2* | nt | -1.3 | nt | nt | -0.2 | 6.8
CCN1CC2C3C(=O)N(C)C(=O)C3[C@](C)(C1=O)N2C(=O)c1ccc(Cl)cc1 (stereo not given in full) | nt | 0.7 | nt | 7.3 | -2.6 | nt | nt
COCCNC(=O)c1cn(C)c2ccc(S(=O)(=O)N3CCCC3)cc2c1=O | 0.6 | 1.2 | 0.5 | 3.3 | 1.8 | 3.4 | nt
CCCCCCCCCCOC(=O)Cn1c(COc2ccccc2)[n+](C)c2ccccc21 | 29.6* | nt | 336.3* | nt | nt | i | 22.8
SMILES | CCHF vOTU inh-1 | Mtb hypoxia inh | PfHsp40 yeast | Sa RN4220 lethal | Sa ugtP lethal | BH1578 lux ind | CCHF vOTU inh-2
Cc1nn(C)cc1C1C(C#N)=C(N)N(c2ccc(F)c([N+](=O)[O-])c2)C2=C1C(=O)CCC2 (stereo not given) | 29.8* | 8.5 | -1.1 | 3.1 | 12.3 | -0.2 | -4.4
CCOC(=O)c1c(-c2ccccc2)n(C)c2ccc(O)cc12 | 1.9 | 0.7 | -1.3 | 3.1 | -13.3 | -0.5 | nt
COc1ccc(OC)c2c1cc(C(=O)N[C@H](C(=O)N1CCC(C(=O)O)CC1)C(C)C)n2C | 35.7* | -1.2 | -0.5 | 1.9 | 4.0 | i | 20.0
CCN(CC)CC(=O)Nc1sc(C)cc1C(=O)c1ccccc1 | -4.6 | -4.3 | -0.2 | 3.6 | 31.6 | -1.3 | nt
Cc1ccc(S(=O)(=O)N2C(c3ccc4c(c3)OCO4)CC=C(C(=O)O)C2c2cccc(Cl)c2)cc1 (stereo not given) | nt | 4.5 | nt | 15.0 | 30.8 | nt | nt
CC(C)C[C@@H](COCc1cccc(C(F)(F)F)c1)N1CCN(C(=O)c2ccc(C(F)(F)F)cc2)CCC1=O | 38.5* | nt | nt | nt | nt | nt | 16.2
NCCCCC(N)c1nnc(C(CC(=O)O)NC(=O)C2CCNCC2)o1 (stereo not given) | nt | 0.9 | nt | 2.8 | 1.2 | nt | nt
COc1ccc(OC)c(NC(=O)CSc2nc(O)cc(=O)n2CC(C)C)c1 | 32.5* | -1.1 | 1.5 | 0.3 | -3.9 | 3.2 | -11.2
CC(=NNS(=O)(=O)c1ccc(CC(C)C)cc1)c1ccncc1 | nt | 3.4 | nt | 6.4 | 7.3 | nt | nt
CC(C)(C)NC(=O)C(c1ccc(-c2ccccc2)cc1)n1c(=O)c(-c2ccco2)nc2ccccc21 (stereo not given) | 32.3* | nt | nt | nt | nt | nt | -14.2
CNCc1ccccc1Sc1cc(O)ccc1O | 29.7* | -1.7 | -0.3 | 17.3 | -5.5 | -0.2 | 3.6
CN1CCN(C2=C(Cl)C(=O)c3ccccc3C2=O)CC1 | 105.7* | 25.5 | -2.8 | 14.5 | 16.5 | nt | 98.7*
O=C1C(=O)c2cccnc2-c2ncccc21 | 111.1* | nt | nt | nt | nt | nt | 85.8*
CCc1nnc(NS(=O)(=O)c2ccc(Nc3ccc([N+](=O)[O-])c4nonc34)cc2)s1 | 30.9* | 39.2* | 0.2 | 6.0 | -4.2 | -0.3 | 5.5
Nc1ccc2ccc(N)cc2c1 | 33.8* | nt | nt | nt | nt | nt | -31.8

Screening results (PubChem)
